# Assay results as given in article PMC7862700, “An all-to-all approach to the identification of sequence-specific readers for epigenetic DNA modifications on cytosine”.
# Experiments:
# Experiment in all cases: DAPPL (digital affinity profiling via proximity ligation, sequencing); 10 mM Tris-HCl pH 7.5, 50 mM NaCl, 1 mM DTT, 4% glycerol, room temperature, 30 min; GST-TFs on glutathione beads, 16-mer random dsDNA library, 0.1% formaldehyde crosslink after washing; high values mean tight binding
# FEV = target: T1, FEV (Homo sapiens, UniProt Q99581 1-238); conditions: protein: recombinant; tags: N-terminal GST; dsDNA, one strand shown
# T1 sequence: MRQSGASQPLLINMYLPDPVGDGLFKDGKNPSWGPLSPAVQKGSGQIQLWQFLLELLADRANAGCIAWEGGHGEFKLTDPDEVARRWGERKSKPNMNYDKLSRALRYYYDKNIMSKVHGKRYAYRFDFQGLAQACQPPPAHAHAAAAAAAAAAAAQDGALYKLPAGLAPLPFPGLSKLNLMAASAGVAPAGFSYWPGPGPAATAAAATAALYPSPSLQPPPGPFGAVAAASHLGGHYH
# How it was run: (§1)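 Human transcription factors fused to GST were expressed in yeast, captured on glutathione beads, given DNA barcodes and pooled with a GST-only negative control. Pools were incubated with 200 nmole of a 16-mer random double-stranded DNA library in Tris/NaCl/DTT/glycerol buffer at room temperature for 30 min. They were then washed, crosslinked with 0.1% formaldehyde, proximity-ligated (BsaI/T4 ligase, 1 h, 37 °C), PCR-amplified and sequenced on an Illumina NextSeq500. Binding signal is each 6-mer's read frequency for a factor divided by its frequency for the GST control.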
# ETV5 = ETV5 (Homo sapiens, UniProt P41161 1-510); conditions: protein: recombinant; tags: N-terminal GST; dsDNA, one strand shown
# ETV5, sequence (P41161 whole entry): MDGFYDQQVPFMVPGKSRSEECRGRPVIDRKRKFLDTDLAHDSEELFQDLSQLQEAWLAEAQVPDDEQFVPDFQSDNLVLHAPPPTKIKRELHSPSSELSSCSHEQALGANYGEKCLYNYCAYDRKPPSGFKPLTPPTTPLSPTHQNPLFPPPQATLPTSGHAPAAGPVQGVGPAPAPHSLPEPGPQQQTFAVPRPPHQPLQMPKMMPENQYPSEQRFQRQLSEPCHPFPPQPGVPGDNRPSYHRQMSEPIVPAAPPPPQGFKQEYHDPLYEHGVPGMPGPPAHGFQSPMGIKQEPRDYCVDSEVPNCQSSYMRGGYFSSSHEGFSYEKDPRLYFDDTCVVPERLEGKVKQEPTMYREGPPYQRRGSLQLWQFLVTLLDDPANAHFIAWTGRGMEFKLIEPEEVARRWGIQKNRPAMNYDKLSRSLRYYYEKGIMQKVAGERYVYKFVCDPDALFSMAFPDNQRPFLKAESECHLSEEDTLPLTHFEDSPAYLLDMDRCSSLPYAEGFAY
# How it was run: as §1
# HSF1 = HSF1 (Homo sapiens, UniProt Q00613 1-529); conditions: protein: recombinant; tags: N-terminal GST; chain copies: 3; dsDNA, one strand shown
# HSF1, sequence (Q00613 whole entry): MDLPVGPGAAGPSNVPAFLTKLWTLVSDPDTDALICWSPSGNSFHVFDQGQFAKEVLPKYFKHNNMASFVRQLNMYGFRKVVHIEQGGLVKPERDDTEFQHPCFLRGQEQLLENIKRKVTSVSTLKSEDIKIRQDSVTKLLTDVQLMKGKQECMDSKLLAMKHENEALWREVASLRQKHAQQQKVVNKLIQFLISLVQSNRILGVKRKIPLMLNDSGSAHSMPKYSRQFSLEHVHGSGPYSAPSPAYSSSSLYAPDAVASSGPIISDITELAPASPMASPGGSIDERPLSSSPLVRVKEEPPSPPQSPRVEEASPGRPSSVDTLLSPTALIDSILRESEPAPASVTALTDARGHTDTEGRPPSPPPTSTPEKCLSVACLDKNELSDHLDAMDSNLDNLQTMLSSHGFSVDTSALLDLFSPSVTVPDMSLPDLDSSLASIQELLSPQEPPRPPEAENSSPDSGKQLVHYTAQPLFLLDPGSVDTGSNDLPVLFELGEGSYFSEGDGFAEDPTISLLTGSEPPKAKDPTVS
# How it was run: as §1
# SPIC = target: T2, SPIC (Homo sapiens, UniProt Q8N5J4 1-248); conditions: protein: recombinant; tags: N-terminal GST; dsDNA, one strand shown
# T2 sequence: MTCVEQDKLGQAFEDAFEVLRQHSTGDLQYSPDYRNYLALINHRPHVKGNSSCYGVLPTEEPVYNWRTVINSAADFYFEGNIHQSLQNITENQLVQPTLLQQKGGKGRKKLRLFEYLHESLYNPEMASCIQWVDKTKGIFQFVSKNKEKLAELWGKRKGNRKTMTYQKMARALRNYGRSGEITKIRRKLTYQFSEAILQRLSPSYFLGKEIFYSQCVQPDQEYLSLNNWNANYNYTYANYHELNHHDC
# How it was run: as §1
# ELF4 = ELF4 (Homo sapiens, UniProt Q99607 1-663); conditions: protein: recombinant; tags: N-terminal GST; dsDNA, one strand shown
# ELF4, sequence (Q99607 whole entry): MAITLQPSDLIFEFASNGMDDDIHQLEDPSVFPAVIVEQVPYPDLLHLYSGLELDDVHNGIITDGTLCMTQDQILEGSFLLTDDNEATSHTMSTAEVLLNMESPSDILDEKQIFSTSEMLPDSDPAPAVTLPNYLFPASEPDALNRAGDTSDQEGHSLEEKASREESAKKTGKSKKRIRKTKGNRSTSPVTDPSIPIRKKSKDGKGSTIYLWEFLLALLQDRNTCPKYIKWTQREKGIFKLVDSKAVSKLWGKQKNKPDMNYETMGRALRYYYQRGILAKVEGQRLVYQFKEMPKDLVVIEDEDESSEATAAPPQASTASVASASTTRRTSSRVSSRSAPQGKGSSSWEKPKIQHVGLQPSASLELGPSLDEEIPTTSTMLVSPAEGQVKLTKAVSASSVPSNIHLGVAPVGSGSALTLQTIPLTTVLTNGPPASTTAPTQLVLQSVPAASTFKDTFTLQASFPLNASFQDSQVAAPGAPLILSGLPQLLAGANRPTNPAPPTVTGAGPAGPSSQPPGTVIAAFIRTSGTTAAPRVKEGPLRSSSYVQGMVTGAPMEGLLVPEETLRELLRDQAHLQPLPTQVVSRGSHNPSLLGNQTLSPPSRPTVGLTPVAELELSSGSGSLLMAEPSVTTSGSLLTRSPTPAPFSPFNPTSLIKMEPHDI
# How it was run: as §1
# ELK4 = target: T3, ELK4 (Homo sapiens, UniProt P28324-2 1-405); conditions: protein: recombinant; tags: N-terminal GST; dsDNA, one strand shown
# T3 sequence: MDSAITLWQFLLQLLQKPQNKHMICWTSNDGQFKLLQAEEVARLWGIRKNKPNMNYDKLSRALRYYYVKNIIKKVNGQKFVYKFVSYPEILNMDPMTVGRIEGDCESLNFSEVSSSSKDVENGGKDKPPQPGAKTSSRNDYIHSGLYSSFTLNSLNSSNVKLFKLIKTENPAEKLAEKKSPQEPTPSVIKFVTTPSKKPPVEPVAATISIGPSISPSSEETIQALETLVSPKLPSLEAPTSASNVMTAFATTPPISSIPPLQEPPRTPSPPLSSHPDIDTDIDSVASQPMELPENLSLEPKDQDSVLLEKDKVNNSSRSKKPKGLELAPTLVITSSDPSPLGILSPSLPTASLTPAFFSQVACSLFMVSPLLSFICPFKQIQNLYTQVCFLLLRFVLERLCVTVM
# How it was run: as §1
# ETV2 = target: T4, ETV2 (Homo sapiens, UniProt O00321 1-342); conditions: protein: recombinant; tags: N-terminal GST; dsDNA, one strand shown
# T4 sequence: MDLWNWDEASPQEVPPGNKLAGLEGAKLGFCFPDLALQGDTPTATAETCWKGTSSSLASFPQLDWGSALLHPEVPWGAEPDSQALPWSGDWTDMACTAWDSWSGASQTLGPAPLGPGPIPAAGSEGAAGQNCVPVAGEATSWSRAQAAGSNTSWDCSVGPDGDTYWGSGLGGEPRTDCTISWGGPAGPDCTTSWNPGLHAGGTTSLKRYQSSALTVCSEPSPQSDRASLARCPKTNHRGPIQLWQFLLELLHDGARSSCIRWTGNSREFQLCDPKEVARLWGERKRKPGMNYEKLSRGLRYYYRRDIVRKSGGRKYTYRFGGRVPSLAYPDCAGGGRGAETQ
# How it was run: as §1
# ELF3 = target: T5, ELF3 (Homo sapiens, UniProt P78545 1-371); conditions: protein: recombinant; tags: N-terminal GST; dsDNA, one strand shown
# T5 sequence: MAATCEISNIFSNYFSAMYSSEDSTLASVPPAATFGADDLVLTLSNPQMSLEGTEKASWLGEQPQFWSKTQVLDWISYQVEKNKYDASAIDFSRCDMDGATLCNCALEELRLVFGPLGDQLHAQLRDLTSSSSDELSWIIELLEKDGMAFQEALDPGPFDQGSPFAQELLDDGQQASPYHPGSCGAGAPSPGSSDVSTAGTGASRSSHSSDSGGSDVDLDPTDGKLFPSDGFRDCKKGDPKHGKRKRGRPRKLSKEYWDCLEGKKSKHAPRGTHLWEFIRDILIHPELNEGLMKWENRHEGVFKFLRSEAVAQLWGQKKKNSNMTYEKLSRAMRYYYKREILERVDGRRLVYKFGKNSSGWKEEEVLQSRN
# How it was run: as §1
# CRX = CRX (Homo sapiens, UniProt O43186 1-299); conditions: protein: recombinant; tags: N-terminal GST; dsDNA, one strand shown
# CRX, sequence (O43186 whole entry): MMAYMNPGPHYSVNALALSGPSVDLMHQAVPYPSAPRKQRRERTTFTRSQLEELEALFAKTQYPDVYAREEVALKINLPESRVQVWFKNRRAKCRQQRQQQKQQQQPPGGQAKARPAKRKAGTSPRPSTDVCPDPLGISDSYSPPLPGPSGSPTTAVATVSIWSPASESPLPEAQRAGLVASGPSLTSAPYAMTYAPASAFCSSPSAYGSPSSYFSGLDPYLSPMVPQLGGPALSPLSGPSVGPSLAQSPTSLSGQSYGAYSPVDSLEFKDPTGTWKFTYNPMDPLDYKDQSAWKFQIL
# How it was run: as §1
# ETV1 = ETV1 (Homo sapiens, UniProt P50549 1-477); conditions: protein: recombinant; tags: N-terminal GST; dsDNA, one strand shown
# ETV1, sequence (P50549 whole entry): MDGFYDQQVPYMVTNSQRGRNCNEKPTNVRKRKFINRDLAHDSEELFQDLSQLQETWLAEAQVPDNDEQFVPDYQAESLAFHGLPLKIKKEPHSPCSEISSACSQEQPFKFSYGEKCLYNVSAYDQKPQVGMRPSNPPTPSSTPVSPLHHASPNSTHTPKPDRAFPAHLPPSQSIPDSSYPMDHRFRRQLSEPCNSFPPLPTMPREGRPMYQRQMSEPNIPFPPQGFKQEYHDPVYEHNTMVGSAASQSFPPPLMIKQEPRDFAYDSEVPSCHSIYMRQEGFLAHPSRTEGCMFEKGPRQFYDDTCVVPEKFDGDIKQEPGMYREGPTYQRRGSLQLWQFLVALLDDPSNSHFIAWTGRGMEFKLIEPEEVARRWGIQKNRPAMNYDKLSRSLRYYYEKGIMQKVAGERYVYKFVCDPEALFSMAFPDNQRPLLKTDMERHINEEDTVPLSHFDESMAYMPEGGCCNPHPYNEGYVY
# How it was run: as §1
# ERF = target: T6, ERF (Homo sapiens, UniProt P50548 1-548); conditions: protein: recombinant; tags: N-terminal GST; dsDNA, one strand shown
# T6 sequence: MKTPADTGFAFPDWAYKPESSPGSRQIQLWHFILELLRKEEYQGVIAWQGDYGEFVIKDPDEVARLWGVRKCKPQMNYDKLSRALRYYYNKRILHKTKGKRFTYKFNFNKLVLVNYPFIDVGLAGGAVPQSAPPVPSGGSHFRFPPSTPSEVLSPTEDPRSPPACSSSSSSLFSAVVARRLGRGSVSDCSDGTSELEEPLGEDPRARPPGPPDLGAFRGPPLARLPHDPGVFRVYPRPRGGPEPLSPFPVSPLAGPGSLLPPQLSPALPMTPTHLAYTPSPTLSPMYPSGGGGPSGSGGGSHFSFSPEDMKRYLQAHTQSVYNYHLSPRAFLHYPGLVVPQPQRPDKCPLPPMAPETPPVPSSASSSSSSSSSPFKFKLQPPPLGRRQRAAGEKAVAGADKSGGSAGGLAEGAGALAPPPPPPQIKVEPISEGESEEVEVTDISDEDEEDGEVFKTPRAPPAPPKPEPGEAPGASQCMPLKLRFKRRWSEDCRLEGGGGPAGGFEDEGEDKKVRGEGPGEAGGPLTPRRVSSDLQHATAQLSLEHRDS
# How it was run: as §1
# ETV3L = target: T7, ETV3L (Homo sapiens, UniProt Q6ZN32 1-361); conditions: protein: recombinant; tags: N-terminal GST; dsDNA, one strand shown
# T7 sequence: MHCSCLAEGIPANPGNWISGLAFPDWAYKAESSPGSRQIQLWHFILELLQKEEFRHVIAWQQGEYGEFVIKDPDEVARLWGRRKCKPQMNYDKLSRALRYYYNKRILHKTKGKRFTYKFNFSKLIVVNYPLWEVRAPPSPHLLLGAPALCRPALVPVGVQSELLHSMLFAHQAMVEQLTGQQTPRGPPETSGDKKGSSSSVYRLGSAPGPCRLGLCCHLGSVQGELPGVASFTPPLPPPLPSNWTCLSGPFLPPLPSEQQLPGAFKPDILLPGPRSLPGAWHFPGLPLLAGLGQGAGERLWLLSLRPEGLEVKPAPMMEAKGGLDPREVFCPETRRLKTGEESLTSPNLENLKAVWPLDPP
# How it was run: as §1
# ETS2 = target: T8, ETS2 (Homo sapiens, UniProt P15036 1-469); conditions: protein: recombinant; tags: N-terminal GST; dsDNA, one strand shown
# T8 sequence: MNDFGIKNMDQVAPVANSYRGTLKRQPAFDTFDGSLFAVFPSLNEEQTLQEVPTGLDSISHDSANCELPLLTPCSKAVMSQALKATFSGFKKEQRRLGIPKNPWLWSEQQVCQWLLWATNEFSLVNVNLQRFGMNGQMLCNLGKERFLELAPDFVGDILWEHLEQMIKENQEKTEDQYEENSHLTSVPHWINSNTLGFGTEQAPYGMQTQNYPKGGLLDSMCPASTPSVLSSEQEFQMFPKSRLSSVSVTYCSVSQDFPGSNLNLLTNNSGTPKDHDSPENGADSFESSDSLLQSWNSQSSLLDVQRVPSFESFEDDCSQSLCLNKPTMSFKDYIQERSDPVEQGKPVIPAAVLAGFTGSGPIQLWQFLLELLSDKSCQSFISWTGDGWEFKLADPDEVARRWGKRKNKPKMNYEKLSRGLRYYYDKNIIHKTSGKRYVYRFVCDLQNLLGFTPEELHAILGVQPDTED
# How it was run: as §1
# SPDEF = target: T9, SPDEF (Homo sapiens, UniProt O95238 1-335); conditions: protein: recombinant; tags: N-terminal GST; dsDNA, one strand shown
# T9 sequence: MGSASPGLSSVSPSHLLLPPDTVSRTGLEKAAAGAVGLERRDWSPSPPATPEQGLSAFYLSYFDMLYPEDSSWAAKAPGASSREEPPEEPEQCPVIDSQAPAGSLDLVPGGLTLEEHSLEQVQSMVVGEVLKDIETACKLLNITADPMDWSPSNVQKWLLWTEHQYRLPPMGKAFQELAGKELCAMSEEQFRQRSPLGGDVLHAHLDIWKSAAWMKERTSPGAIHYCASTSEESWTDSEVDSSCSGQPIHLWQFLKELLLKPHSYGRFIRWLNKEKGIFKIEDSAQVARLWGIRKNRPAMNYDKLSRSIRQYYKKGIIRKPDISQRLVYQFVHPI
# How it was run: as §1
# ETV7 = target: T10, ETV7 (Homo sapiens, UniProt Q9Y603 1-341); conditions: protein: recombinant; tags: N-terminal GST; dsDNA, one strand shown
# T10 sequence: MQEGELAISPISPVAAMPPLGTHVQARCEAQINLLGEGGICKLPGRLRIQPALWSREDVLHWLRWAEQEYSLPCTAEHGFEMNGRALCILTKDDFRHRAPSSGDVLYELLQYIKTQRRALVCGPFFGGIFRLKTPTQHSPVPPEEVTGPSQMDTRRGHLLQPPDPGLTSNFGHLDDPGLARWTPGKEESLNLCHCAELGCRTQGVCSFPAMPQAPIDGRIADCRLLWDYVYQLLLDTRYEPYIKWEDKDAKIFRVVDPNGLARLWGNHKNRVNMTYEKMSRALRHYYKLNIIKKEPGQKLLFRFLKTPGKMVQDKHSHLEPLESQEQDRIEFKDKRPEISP
# How it was run: as §1
# ELF5 = target: T11, ELF5 (Homo sapiens, UniProt Q9UKW6-2 1-255); conditions: protein: recombinant; tags: N-terminal GST; dsDNA, one strand shown
# T11 sequence: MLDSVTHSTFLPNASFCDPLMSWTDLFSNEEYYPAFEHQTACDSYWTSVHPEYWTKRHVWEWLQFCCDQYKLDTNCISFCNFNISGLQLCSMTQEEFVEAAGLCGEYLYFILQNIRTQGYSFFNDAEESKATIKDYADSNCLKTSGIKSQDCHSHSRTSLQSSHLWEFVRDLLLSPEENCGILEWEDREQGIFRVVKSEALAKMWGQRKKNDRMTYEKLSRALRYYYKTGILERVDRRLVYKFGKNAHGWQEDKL
# How it was run: as §1
# ETV3 = target: T12, ETV3 (Homo sapiens, UniProt P41162-2 1-143); conditions: protein: recombinant; tags: N-terminal GST; dsDNA, one strand shown
# T12 sequence: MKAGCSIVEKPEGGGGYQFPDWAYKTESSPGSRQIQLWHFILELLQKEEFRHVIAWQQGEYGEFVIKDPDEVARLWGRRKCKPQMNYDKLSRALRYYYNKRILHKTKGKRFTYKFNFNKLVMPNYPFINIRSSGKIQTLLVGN
# How it was run: as §1
# ETV6 = ETV6 (Homo sapiens, UniProt P41212 1-452); conditions: protein: recombinant; tags: N-terminal GST; dsDNA, one strand shown
# ETV6, sequence (P41212 whole entry): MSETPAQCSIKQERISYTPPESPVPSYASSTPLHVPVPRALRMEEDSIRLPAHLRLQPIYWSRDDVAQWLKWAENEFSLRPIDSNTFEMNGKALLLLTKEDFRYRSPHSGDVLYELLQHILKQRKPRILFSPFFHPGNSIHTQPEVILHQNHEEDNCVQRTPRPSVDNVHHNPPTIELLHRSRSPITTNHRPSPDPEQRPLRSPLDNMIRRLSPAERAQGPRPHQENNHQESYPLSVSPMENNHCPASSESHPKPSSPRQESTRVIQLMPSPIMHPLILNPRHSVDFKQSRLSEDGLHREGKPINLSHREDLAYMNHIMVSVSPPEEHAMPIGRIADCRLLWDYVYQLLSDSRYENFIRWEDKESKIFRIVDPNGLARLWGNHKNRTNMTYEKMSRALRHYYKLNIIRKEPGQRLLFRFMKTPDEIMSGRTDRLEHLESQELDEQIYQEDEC
# How it was run: as §1
sequence,measurement,setting,value
CTCTCG,binding signal,FEV,"1.3 fold enrichment (6-mer frequency, TF over GST control)"
same,binding signal,ETV5,"1.32 fold enrichment (6-mer frequency, TF over GST control)"
same,binding signal,HSF1,"1.99 fold enrichment (6-mer frequency, TF over GST control)"
same,binding signal,SPIC,"1.3 fold enrichment (6-mer frequency, TF over GST control)"
same,binding signal,ELF4,"1.45 fold enrichment (6-mer frequency, TF over GST control)"
same,binding signal,ELK4,"1.41 fold enrichment (6-mer frequency, TF over GST control)"
same,binding signal,ETV2,"1.73 fold enrichment (6-mer frequency, TF over GST control)"
same,binding signal,ELF3,"1.65 fold enrichment (6-mer frequency, TF over GST control)"
same,binding signal,CRX,"1.32 fold enrichment (6-mer frequency, TF over GST control)"
same,binding signal,ETV1,"1.47 fold enrichment (6-mer frequency, TF over GST control)"
same,binding signal,ERF,"1.36 fold enrichment (6-mer frequency, TF over GST control)"
same,binding signal,ETV3L,"1.42 fold enrichment (6-mer frequency, TF over GST control)"
same,binding signal,ETS2,"1.4 fold enrichment (6-mer frequency, TF over GST control)"
same,binding signal,SPDEF,"1.16 fold enrichment (6-mer frequency, TF over GST control)"
same,binding signal,ETV7,"1.25 fold enrichment (6-mer frequency, TF over GST control)"
same,binding signal,ELF5,"1.34 fold enrichment (6-mer frequency, TF over GST control)"
same,binding signal,ETV3,"1.35 fold enrichment (6-mer frequency, TF over GST control)"
same,binding signal,ETV6,"1.31 fold enrichment (6-mer frequency, TF over GST control)"
